Potency and activity change, negative = inhibition data for 61 molecules are collected here from PubChem BioAssay AID624417 (National Center for Advancing Translational Sciences (NCATS), 2012).

Hit rate of the full screen: of about 410,000 compounds, about 6,400 (1.6%) were called active. Another 20% or so got no clear call; they are omitted. The call rests on the fitted dose curve; in most records, active means well fitted inhibition curve with a large enough effect; inconclusive means small, poorly fitted or top-dose-only effect; inactive means no such curve, though single readings can be large or run the other way. Shown is part of a subset that was picked to be rich in actives. Where a call stands in place of a potency, no number is given.
Potency means the concentration at half of the fitted maximal effect.

Sequence of Glucagon-like peptide 1 receptor (Homo sapiens) (P43220 whole entry, looked up): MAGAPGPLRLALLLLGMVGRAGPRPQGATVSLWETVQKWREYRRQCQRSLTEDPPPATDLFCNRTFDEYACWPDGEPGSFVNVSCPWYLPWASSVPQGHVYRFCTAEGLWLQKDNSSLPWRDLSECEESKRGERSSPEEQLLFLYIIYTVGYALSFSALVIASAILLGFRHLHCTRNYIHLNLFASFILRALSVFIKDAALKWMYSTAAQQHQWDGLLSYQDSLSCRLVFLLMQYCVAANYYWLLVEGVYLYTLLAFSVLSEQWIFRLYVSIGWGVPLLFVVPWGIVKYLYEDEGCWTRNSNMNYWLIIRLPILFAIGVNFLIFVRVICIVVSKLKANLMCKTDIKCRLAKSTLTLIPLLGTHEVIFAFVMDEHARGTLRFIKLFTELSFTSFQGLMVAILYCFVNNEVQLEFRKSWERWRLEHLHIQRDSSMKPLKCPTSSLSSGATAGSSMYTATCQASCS

In this test the target is Glucagon-like peptide 1 receptor (Homo sapiens) (UniProt P43220). As to the kind of experiment: qHTS of GLP-1 Receptor Inverse Agonists (Inhibition Mode). Further: nearly all actives have a fitted effect of over 55% in size. Particulars: HEK293 GLP-1R CRE-luciferase, luminescence, 24 h, GLP-1R form is constitutively active; series mostly up to 38.3 µM. In short, it runs like this:
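Seeding at 200 cells/uL, 12 h culture, 24 hr compound treatment, then luciferase reagent and a luminescence read; cells are HEK293 stably expressing a constitutively active GLP-1R plus cAMP-responsive luciferase.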
Consider `O=C(NCc1cccnc1)c1cc(C2CCCCN2C(=O)CCc2ccccc2)on1` (stereo unspecified), for which the Potency result was “inactive”.
For the molecule `CC(=O)Nc1cccc(/C(C)=N/NC(=O)c2c(-c3ccccc3Cl)noc2C)c1`, the Potency result is “inactive”.
On to `Cc1ccc(S(=O)(=O)N2C[C@H]3C(=O)C[C@@H](c4cccc5ccccc45)N(S(=O)(=O)c4ccc(C)cc4)[C@H]3C[C@H]2c2ccc(Cl)cc2)cc1`, for which the Potency entry is “inactive”.
On the same count and under the same terms, the value for `CCc1c(C)nc2c(-c3ccccc3)c(C)nn2c1Nc1ccc(NC(C)=O)cc1` was 10 µM (active); that for `COc1ccc(NS(=O)(=O)c2cccc(C(=O)NCCc3ccc(S(N)(=O)=O)cc3)c2)cc1` was “inactive”; that for `CCOC1=C2CN(S(=O)(=O)c3ccc(C)cc3)[C@H](c3cccs3)C[C@H]2[C@H]2C(=O)N(c3ccccc3)C(=O)[C@H]2C1` was “inactive”.
In the case of `C[C@H](O)[C@@H]1C(=O)N2CCc3c([nH]c4ccccc34)[C@@H]2C[C@@H]1N(C)C(=O)Nc1ccc(F)cc1`, the Potency result was “inactive”.
Still for that read-out and setting: the value for `COc1c(Cl)cc(C(=O)Nc2ccc(Cl)cn2)cc1Cl` was “inactive”.
The same measure, in the same setting: the value for `Cc1ccc(OCc2nnc(SC3CCc4ccccc4C3=O)n2C)cc1` (stereo unspecified) was 7.08 µM (active).
As for `COc1ccc(-c2ccc(CN3C(CC(C)C)C(=O)N(Cc4cn(CC5CCCCC5)nn4)CCS3(=O)=O)cc2)cc1` (stereo unspecified), the Potency is 10 µM (active).
As for `Nc1nc(CSc2nnnn2-c2ccccc2)nc(Nc2ccccc2)n1`, the Potency entry is “inactive”.
For `CC1=NN(c2cccc(Cl)c2)C(=O)C12CC(C)=C(C)CS2` (stereo unspecified), the Potency is 10 µM (active).
On the same count and under the same terms, the value for `CCN(CC(=O)Nc1cc(Cl)ccc1C)C(=O)CSCc1ccc(C)cc1` was 10 µM (active); that for `Cc1nc(NC(=O)c2ccc3c(c2)OCCO3)ccc1Br` was “inactive”; that for `CCN1C(=O)[C@@H]2[C@@H](c3ccc(-c4ccc(OC)cc4)c(OC)c3)N3CCC[C@@]3(C(=O)OC)[C@@H]2C1=O` was “inactive”.
Same read-out and setting: with `CCC(=O)c1ccc(OCC(=O)N(CC)CC2COc3ccccc3O2)cc1` (stereo unspecified) the entry was “inactive”; with `Cc1cccnc1NC(=O)CSc1nnc(COc2ccc(C(C)C)cc2)n1C`, “inactive”; with `CCCNC(=O)C1(C)CCCN(Cc2cccc(C(F)(F)F)c2)C1` (stereo unspecified), “inactive”.
Take `COc1ccccc1-c1n[nH]nc1C1=CC(=O)CC(C)(C)C1`: the Potency entry is “inactive”.
Still for that read-out and setting: the value for `CCN(Cc1cc2cc(C)ccc2[nH]c1=O)S(=O)(=O)c1ccccc1` was “inactive”; that for `Cc1ccc(S(=O)(=O)N2C[C@]3(O)C[C@@H]4C(=O)N(c5ccccc5)C(=O)[C@@H]4C[C@]3(OC(=O)NC3CC3)C2)cc1` was “inactive”.
Still for that read-out and setting: with `COc1cccc(CNc2nc(C(F)(F)F)nc3ccccc23)c1` the figure was 10 µM (active); with `Cc1ccccc1OCC(=O)Nc1ccc2c(c1)ncn2C`, “inactive”; with `Cc1nnc(SC(C)C(=O)c2c[nH]c3ccccc23)n1C1CC1` (stereo unspecified), “inactive”.
Consider `COc1cccc(-c2nc(CS(=O)(=O)CC(=O)N3CCN(c4cc(C)ccc4C)CC3)c(C)o2)c1`, for which the Potency was 7.94 µM (active).
On the same count and under the same terms, the value for `OC[C@@H]1CN(Cc2ccncc2)C[C@H](n2cnc3c(N4CCN(c5ccccc5)CC4)ncnc32)O1` was “inactive”; that for `COc1cccc(NC(=O)C2CCCN2C(=O)OCc2ccccc2)c1` (stereo unspecified) was “inactive”; that for `Oc1ccc(-c2nc3ccccc3nc2-c2ccc(O)cc2O)c(O)c1` was 4.47 µM (active).
With `O=C(Nc1cccc2cccnc12)c1cccc2c(Br)cccc12`, the Potency result was “inactive”.
Take `O=C(NCCC1=CCCCC1)C1CCN(Cc2cnn(-c3ccccc3)c2-n2cccc2)CC1`: the Potency was 4.47 µM (active).
Still for that read-out and setting: the value for `CCc1cc(=O)oc2c(C)c(OCC(=O)NCCN3CCOCC3)ccc12` was “inactive”; that for `N#Cc1ccc(-c2ccc3nccn3c2)cc1` was “inactive”.
In the case of `CCOC(=O)C1CCCN(C(=O)c2ccc(N(C)C)cc2)CC1` (stereo unspecified), the Potency result was “inactive”.
Same read-out and setting: with `Cc1ccc2c(c1)C1CN(C)CCC1N2S(=O)(=O)c1ccc(Oc2ccc([N+](=O)[O-])cc2)cc1` (stereo unspecified) the figure was 11.2 µM (active).
The same measure, in the same setting: with `Cc1ccc(F)c(S(=O)(=O)NC(=O)C2(C)CCN2C(=O)c2ccco2)c1` (stereo unspecified) the entry was “inactive”; with `Cc1ccc(C)c(OCC(=O)N2CCN(C(=O)c3ccco3)CC2)c1`, “inactive”.
Same read-out and setting: with `CCCCNC(=O)C[C@@H]1C[C@@]2(C(=O)OCC)CCC=C2N(Cc2ccco2)C1=O` the entry was “inactive”.
For the molecule `COc1ccc(C(C)(NC(C)=O)c2nc(-c3ccc(S(C)(=O)=O)cc3)cs2)cc1` (stereo unspecified), the Potency entry was “inactive”.
For the molecule `Cc1ccc(S(=O)(=O)CC(=O)NC(C)c2ccccc2)cc1` (stereo unspecified), the Potency entry is “inactive”.
Same read-out and setting: the value for `COc1ccc(S(=O)(=O)N(C)C[C@H]2OCc3cnnn3CCCC(=O)N([C@H](C)CO)C[C@H]2C)cc1` was “inactive”; that for `Cc1ccc(NC(=O)COC(=O)CN2CCSC2=O)cc1F` was “inactive”.
Same read-out and setting: with `CCOC(=O)C1(CCOc2ccccc2)CCN(Cc2cc(OC)cc(OC)c2)CC1` the figure was 10 µM (active); with `O=C(CCN1CCCCC1)Nc1ccc(F)c(F)c1`, “inactive”.
Consider `CCCCNC(=O)C(=O)c1ccccc1NC(C)=O`, for which the Potency result was “inactive”.
For the molecule `Cc1ccc(C)c(NC(=O)CN(C)C(=O)COc2ccc3ccccc3c2)c1`, the Potency entry is “inactive”.
For the molecule `COc1cc(C)c(CN2CCN(C(=O)CCC(=O)c3ccc(C)s3)CC2)cc1OC`, the Potency result is “inactive”.
On the same count and under the same terms, with `CCc1ccccc1NC(=O)CCOc1ccccc1` the entry was “inactive”; with `Cc1ccc(S(=O)(=O)N[C@H]2CCC[C@@H]2O)cc1`, “inactive”.
Take `Oc1ccccc1-c1nc2ccc(Cl)cn2c1Nc1ccc2c(c1)OCCO2`: the Potency result was “inactive”.
On the same count and under the same terms, the value for `COc1ccc(/C=N/Nc2ncnc3sc4c(c23)CCCC4)cc1O` was 10 µM (active); that for `CC(=O)c1ccc(S(=O)(=O)Nc2ccc(C(=O)NCC(c3ccccc3)N(C)C)cc2)cc1` (stereo unspecified) was “inactive”; that for `COC(=O)C[C@@H]1C=C[C@@H](NC(=O)c2cccnc2)[C@@H](CO)O1` was “inactive”.
On to `O=S(=O)(c1ccc2nc(N3CCN(c4cccc(Cl)c4)CC3)ccc2c1)N1CCCCC1`, for which the Potency entry was “inactive”.
For `C[C@H](CO)N1C[C@H](C)[C@@H](CN(C)C(=O)c2cccc(F)c2)Oc2cc(-c3cncnc3)ccc2S1(=O)=O`, the Potency result is “inactive”.
On the same count and under the same terms, the value for `COc1cccc(CN(C)C(=O)CC[C@H]2O[C@@H](n3cnc4c(NC(=O)c5ccccc5)ncnc43)[C@H](O)[C@@H]2O)c1` was “inactive”; that for `CCSc1ncc(Cl)c(C(=O)Nc2c(C(=O)c3ccccc3)oc3ccccc23)n1` was “inactive”.
Consider `COCCCN1C(=O)C(CC(=O)NCc2cccs2)CC(C(=O)N2CCOCC2)=C1C` (stereo unspecified), for which the Potency entry was “inactive”.
Turning to `O=S(=O)(Cc1ccccc1)c1nc2ccccc2n1Cc1ccccn1`, the activity change, negative = inhibition is 0.0124% [at 7.66 µM] (inactive).
For the molecule `Cc1cc(C(=O)NNC(=O)c2ccccc2O)c(C)o1`, the Potency result is “inactive”.
As to `CCCS(=O)(=O)NC(=O)C1(C)CCCN(C(=O)c2cccs2)C1` (stereo unspecified), the Potency entry was “inactive”.
Regarding `Cc1cc(Br)cn2c(Cc3cccc(F)c3)c(-c3cccc(Br)c3)nc12`, the Potency result is “inactive”.
